Assay results published in PubChem BioAssay AID602250 (The Scripps Research Institute Molecular Screening Center, 2012).
Screen size: about 360,000 compounds; about 2,200 (0.61%) were called active.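 The calls were made as follows: active = inhibition above a per-plate cutoff, the plate's mean sample inhibition plus 3 SD (cut at about 24% in these data); inactive = the rest.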 The full list was thinned out, with actives kept by preference.

Assay: nonselective inhibitors of ATP calcium response in CHO-K1, primary screen, counter-screen for M1 antagonist project, cell-based, Fluo-8 calcium fluorescence, full deck, 1536-well (AID 602250);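 also: 0% = DMSO plus EC80 ATP and 100% = DMSO alone without ATP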
Conditions: CHO-K1 parental, ATP-induced calcium, Fluo-8 fluorescence; at 3 µM; stronger effect = higher value
With `O=C(CN(c1ccc2c(c1)OCCO2)S(=O)(=O)c1ccccc1)Nc1ccc2c(c1)OCO2` the inhibition was 30.7% (active).
With `CC(=O)c1c(C)[nH]c(C(=O)COC(=O)CCOc2ccc(C)cc2)c1C` the inhibition was 4.03% (inactive).
With `Cc1ccsc1C(=O)NCCc1ccco1` the inhibition was -8.62% (inactive).
With `CCCc1ccc(-c2c(C)sc(NC(=O)c3ccnn3C)c2C#N)cc1` the inhibition was 29.1% (active).
With `CCN(CC)CC(=O)Nc1sc2c(c1C(=O)c1ccccc1C)CCC2` the inhibition was 3.09% (inactive).
With `CC1=C(C(=O)N(C)C)CC(CC(=O)NCCN2CCOCC2)C(=O)N1Cc1ccccc1` (centres undefined) the inhibition was -3.35% (inactive).
With `Cc1cc(S(=O)(=O)NCC(C)C)ccc1OCC(=O)NC1CC1` the inhibition was 7.62% (inactive).
For `C=CCNC(=S)NNc1ncnc2sc3c(c12)CC(C)(C)OC3`, the inhibition was -3.73% (inactive).
With `COc1cc([N+](=O)[O-])ccc1NC(=O)COC(=O)CCOc1ccc(C)cc1` the inhibition was -5.41% (inactive).
With `CCSc1nc(O)c(C(c2cccc(OC)c2)c2c(O)nc(SCC)[nH]c2=O)c(=O)[nH]1` the inhibition was -3.25% (inactive).
For `CCN(C(=O)COC(=O)c1c(NC(C)=O)sc(C)c1C)C1CCS(=O)(=O)C1` (centres undefined), the inhibition was -7.84% (inactive).
In the case of `NS(=O)(=O)c1ccc(NC(=O)COC(=O)C2(c3ccc(F)cc3)CCCC2)cc1`, the inhibition is reported as 31.1% (active).
In the case of `COC(=O)Cc1c(O)ccn(Cc2cccc(C(F)(F)F)c2)c1=O`, the inhibition is reported as -6.45% (inactive).
For `CCOC(=O)[C@H]1[C@H]2COc3ccc(Br)cc3[C@@H]2N2C(=O)CN(C)C(=O)[C@@]12C`, the inhibition was -3.65% (inactive).
In the case of `CCc1ccccc1N(CC(=O)NCC1CCCO1)C(=O)CCC(=O)Nc1nccs1` (centres undefined), the inhibition is reported as -0.55% (inactive).
With `CN(Cc1cnccn1)C(=O)c1cc(COc2cccc(C(F)(F)F)c2)on1` the inhibition was -4.38% (inactive).
For `CCSc1ncnc2c(C#N)c3n(c12)CCCCC3`, the inhibition was 40.4% (active).
In the case of `O=C(O)CCCCCCCCc1cn(CN2C(=O)c3ccccc3C2=O)nn1`, the inhibition is reported as 12.6% (inactive).
In the case of `CC(NC(=O)CNC(=O)Cc1cccc2ccccc12)c1ccc(S(N)(=O)=O)cc1` (centres undefined), the inhibition is reported as 4.92% (inactive).
With `Cn1c(SCC(=O)NC2CCCCC2)nnc1-c1ccc(N)cc1` the inhibition was 3.52% (inactive).
For `CC(=O)Nc1ccc(S(=O)(=O)N2CCN(C(=O)c3ccccc3F)CC2)cc1`, the inhibition was 0.99% (inactive).
For `CN(c1ccccc1)S(=O)(=O)c1ccc(Cl)c(C(=O)OCC(N)=O)c1`, the inhibition was 4.64% (inactive).
With `CCc1ccc2oc(=O)cc(CN3CCCCC3C)c2c1` (centres undefined) the inhibition was -11.8% (inactive).
For `COc1ccc(C2(CNC(=O)Cc3ccc(OC)c(OC)c3)CCCC2)cc1`, the inhibition was 0.54% (inactive).
With `Cn1nccc1C(=O)NC1CCCc2c1cnn2-c1ccccc1F` (centres undefined) the inhibition was 26.9% (active).
With `COc1ccc(S(=O)(=O)NC2(C(F)(F)F)N=C3SCCN3C2=O)cc1` (centres undefined) the inhibition was 6.7% (inactive).
In the case of `COc1ccc(NC(=O)/C(C#N)=C\c2cc(OC)c(OCc3ccc(C(=O)O)cc3)cc2Br)cc1`, the inhibition is reported as 24.8% (active).
With `CCOC(=O)C(Cc1ccc(N)cc1)N1C(=O)c2ccccc2C1=O` (centres undefined) the inhibition was 25.2% (active).
For `CCC(=O)N1c2ccc(S(=O)(=O)CCC(=O)N3CCN(c4ccccc4)CC3)cc2CC1C` (centres undefined), the inhibition was 24.5% (active).
For `CC(=O)c1cccc(NC(=O)[C@@H](NC(N)=O)C(C)C)c1`, the inhibition was -2.68% (inactive).
For `CCN(CC)CCn1c2c(c(SCC(=O)Nc3ccc(C(C)C)cc3)nc1=O)CCC2`, the inhibition was -0.47% (inactive).
In the case of `Cc1ccc(S(=O)(=O)N2CCC(=O)N([C@H](COCc3ccccc3)Cc3ccccc3)CC2)cc1`, the inhibition is reported as -5.28% (inactive).
In the case of `CCOC(=O)C1=CC[C@@H](c2ccccc2)N(S(=O)(=O)c2ccc(C)cc2)[C@H]1c1cccc(OC)c1`, the inhibition is reported as 8.14% (inactive).
For `O=S(=O)(Nc1ccccc1)c1ccc(NS(=O)(=O)c2cccs2)cc1`, the inhibition was -3.36% (inactive).
In the case of `COc1ccc(NS(=O)(=O)c2ccc(N3CCN(CCO)CC3)c([N+](=O)[O-])c2)cc1`, the inhibition is reported as 4.94% (inactive).
For `COC(=O)C1=C(N)Oc2cc(C)oc(=O)c2C1c1cccnc1` (centres undefined), the inhibition was -3.67% (inactive).
In the case of `Cc1c(-c2ccccc2)cn2c1-c1ccc(C)n1CC2`, the inhibition is reported as 43.4% (active).
In the case of `COc1ccc(OCc2cc(C(=O)N3CCCC3)no2)c2ccccc12`, the inhibition is reported as -10.3% (inactive).
For `COc1ccc(C(=O)COC(=O)Cn2cnc3c2c(=O)n(C)c(=O)n3C)c(OC)c1`, the inhibition was -0.99% (inactive).
In the case of `CCN(CC(=O)NCc1cccs1)C(=O)/C=C/c1ccc(C)cc1`, the inhibition is reported as -10.9% (inactive).
For `CN(C)c1ccc(/C=C2\NC(=S)N(Cc3ccccc3)C2=O)cc1`, the inhibition was 53.4% (active).
In the case of `COc1ccc(C(=O)NCCCN2CCOCC2)cc1Br`, the inhibition is reported as 8.25% (inactive).
For `CCCC(=O)N1CCC1(C)C(=O)Nc1ccc(-n2cncn2)cc1` (centres undefined), the inhibition was -6.21% (inactive).
For `Cn1c(=O)c2c(SCC(=O)N3CCOCC3)nc(C3CC3)nc2n(C)c1=O`, the inhibition was -6.78% (inactive).
In the case of `Cc1c(Cl)cccc1NC(=O)Nc1ccc(C(=O)N2CCCC2)cc1`, the inhibition is reported as -18.4% (inactive).
In the case of `COc1ccc(-c2cc(C(=O)N(C)Cc3ccc(OC)c(OC)c3OC)c3ccccc3n2)cc1OC`, the inhibition is reported as 26.8% (active).
In the case of `CCc1ccccc1NC(=O)CN1CCN(C(=O)c2cc(C3CC3)nn2-c2ccccc2)CC1`, the inhibition is reported as -11.2% (inactive).
In the case of `CSc1nsc(NC(=O)Nc2ccccc2)n1`, the inhibition is reported as 28.2% (active).
For `CCOC(=O)C1=CC[C@@H](c2ccncc2)N(S(=O)(=O)c2ccc(C)cc2)C1`, the inhibition was 25.1% (active).
In the case of `COc1cc(Nc2nc3ccc(Cl)cc3n3cnnc23)cc(OC)c1OC`, the inhibition is reported as 28.9% (active).
In the case of `CCCN(CCc1ccccc1)C1CCc2c(O)cccc2C1` (centres undefined), the inhibition is reported as 27.5% (active).
In the case of `COc1ccccc1CNC(=O)c1cc(-c2cc(Cl)ccc2C)n[nH]1`, the inhibition is reported as -17.7% (inactive).
For `O=C(Cc1ccc(S(=O)(=O)N2CCOCC2)s1)N1CCN(c2ccc(C(F)(F)F)cc2[N+](=O)[O-])CC1`, the inhibition was 5.21% (inactive).
In the case of `CN(CCO)Cc1csc2ccc(Br)cc12`, the inhibition is reported as -7.65% (inactive).
For `Cc1ccc(N(CCC(=O)O)S(=O)(=O)c2cccc(C(F)(F)F)c2)cc1`, the inhibition was 3.61% (inactive).
In the case of `O=C(Cc1ccc([N+](=O)[O-])cc1)Nc1ccc(C(=O)N2CCOCC2)cc1`, the inhibition is reported as -11.3% (inactive).
For `O=C(NCCCN1CCOCC1)c1cc(-c2ccc(Cl)cc2)on1`, the inhibition was -8.77% (inactive).
With `COc1ccc(OC)c(S(=O)(=O)N2CCCC(C(=O)NCCc3ccccc3)C2)c1` (centres undefined) the inhibition was -10.1% (inactive).
For `CCC1=NN(C(=O)Cc2ccc([N+](=O)[O-])cc2)C(O)(c2ccc(Br)cc2)C1` (centres undefined), the inhibition was -13.2% (inactive).
With `CCSc1nc2c(c(=O)[nH]1)C(c1cccnc1)C(C(=O)OC(C)C)=C(C)N2` (centres undefined) the inhibition was 25.5% (active).
In the case of `O=C(Nc1ccc(Cl)cc1)OCc1cc(-c2ccccc2)on1`, the inhibition is reported as 7.62% (inactive).
In the case of `Cc1cccn2c(=O)c3cc(C#N)c(=O)n(CCCN4CCOCC4)c3nc12`, the inhibition is reported as 25.6% (active).
In the case of `CCc1nnc(NC(=O)CSc2nc(SC)ns2)s1`, the inhibition is reported as -15.7% (inactive).
With `CCS(=O)(=O)c1ccc(C(=O)NC)c(Cl)c1Cl` the inhibition was -11.1% (inactive).
For `COc1ccc(CC(=O)NC2CCSc3ccccc32)cc1OC` (centres undefined), the inhibition was -0.56% (inactive).
In the case of `CCNC(=O)c1cccc(NC(=O)C2CC(=O)N(CCc3ccccc3)C2)c1` (centres undefined), the inhibition is reported as -8.93% (inactive).
With `COC(=O)c1ccc(CN2CCCC(C(=O)Nc3cccc(-n4cnnn4)c3)C2)cc1` (centres undefined) the inhibition was 0.04% (inactive).
With `NC(=O)c1ccc(NC(=O)COC(=O)C(Cc2ccccc2)NC(=O)c2ccccc2)cc1` (centres undefined) the inhibition was 18.1% (inactive).
In the case of `COc1cc(C(=S)NCc2ccccc2)cc(Br)c1O`, the inhibition is reported as -5.75% (inactive).
In the case of `Cc1ccccc1C1=NC(C(F)(F)F)(C(F)(F)F)c2c(n(-c3ccc(F)cc3)c(=O)[nH]c2=O)N1`, the inhibition is reported as -9.81% (inactive).
In the case of `O=C1NNC(c2ccccc2)=N/C1=C\c1ccc(Cl)cc1`, the inhibition is reported as 3.07% (inactive).
For `N#CCCN(C(=O)Nc1ccc(Cl)c(Cl)c1)C1CCCCC1`, the inhibition was 5.09% (inactive).
In the case of `CC(OC(=O)CCC(=O)c1ccccc1)C(=O)Nc1ccc(F)cc1` (centres undefined), the inhibition is reported as 1.59% (inactive).
For `CCC1(C(=O)c2ccccc2)C(c2cccc([N+](=O)[O-])c2)C1(C(=O)OC)C(=O)OC` (centres undefined), the inhibition was -5.15% (inactive).
In the case of `c1ccc(CCN2CN=C(Nc3nc4ccccc4o3)NC2)cc1`, the inhibition is reported as -10.1% (inactive).
With `CCC(CC)C(=O)Nc1cc(C(=O)OC)cc(C(=O)OC)c1` the inhibition was -1.71% (inactive).
In the case of `CC(NC(=S)Nc1ccc(S(N)(=O)=O)cc1)c1ccc2c(c1)OCO2` (centres undefined), the inhibition is reported as 9.71% (inactive).
For `O=C(NNC(=S)NCc1ccccc1)c1ccc(OC(F)F)cc1`, the inhibition was -9.25% (inactive).
In the case of `C/C(=N/OC(=O)c1cccc(C(F)(F)F)c1)c1cnccn1`, the inhibition is reported as -1.12% (inactive).
For `COc1ccc2c(c1)C=CC1(O2)N(CCO)c2ccccc2C1(C)C` (centres undefined), the inhibition was -4.71% (inactive).
With `CC(C)c1nc(SCC(=O)NC(=O)NC(C)(C)C)n[nH]1` the inhibition was -2.13% (inactive).
In the case of `N/C(=N\OC(=O)Cc1ccccc1[N+](=O)[O-])c1ccc(Br)cc1`, the inhibition is reported as -3.46% (inactive).
In the case of `Nc1ccc2nn(-c3ccc(Cl)cc3)nc2c1`, the inhibition is reported as -10.4% (inactive).
In the case of `CCOc1ccc2[nH]c(=O)c(CN(CCCO)C(C)=O)cc2c1`, the inhibition is reported as 7.13% (inactive).
In the case of `COc1cc(OC)cc(C(=O)NC(=S)N2CCN(c3ccc(C(F)(F)F)cc3[N+](=O)[O-])CC2)c1`, the inhibition is reported as 5.86% (inactive).
For `O=C(CCS(=O)(=O)Cc1ccccc1)Nc1ccc2c(c1)OCCO2`, the inhibition was -8.23% (inactive).
In the case of `CCC(Cc1ccccc1)NC(=O)C1CCCCC1` (centres undefined), the inhibition is reported as 27.9% (active).
With `Cc1ccc(S(=O)(=O)c2ccc(Cl)cc2)cc1S(=O)(=O)NC(C(=O)O)C(C)C` (centres undefined) the inhibition was -0.98% (inactive).
With `CCCS(=O)(=O)NC(=O)C1(C)CCCN(C(=O)c2cccs2)C1` (centres undefined) the inhibition was -9.34% (inactive).
With `O=C(NCc1ccccc1)C1c2ccccc2OCC(=O)N1C1CC1` (centres undefined) the inhibition was 0.77% (inactive).
For `Cc1ccc(CNC(=O)CCNS(=O)(=O)c2cccc3nonc23)cc1`, the inhibition was -10.2% (inactive).
With `COc1ccc(CNC(=O)COC(=O)C(CCSC)N2C(=O)c3ccccc3C2=O)cc1` (centres undefined) the inhibition was -6.61% (inactive).
With `CC(=O)C1=CCC(c2ccccc2)N(S(=O)(=O)c2ccc(C)cc2)C1` (centres undefined) the inhibition was -16.2% (inactive).
For `CCNC(=S)NNC(=O)C1CCN(Cc2ccccc2)CC1`, the inhibition was -12.2% (inactive).
